# From the antibiotic and cytotoxicity screens of Wong et al. (2023)
# About 1,500 (3.8%) of roughly 39,000 compounds were called active. The sample as a whole holds a higher share of actives than the screen did.
# System: HSkMC (human skeletal muscle cells)
# Test: cytotoxicity call (relative viability < 0.9)
# Settings: 10 µM
row,Compound,cytotoxicity call
1,C[C@H](CO)N1C[C@H](C)[C@H](CN(C)S(=O)(=O)c2ccccc2)Oc2ccc(NS(=O)(=O)c3cn(C)cn3)cc2C1=O,inactive
2,C[C@@H]1CCCCO[C@@H](CN(C)S(=O)(=O)c2ccc(F)cc2)[C@H](C)CN([C@H](C)CO)C(=O)c2cc(NC(=O)Nc3ccc4c(c3)OCO4)ccc2O1,inactive
3,COc1cc(C)c(C(=O)Oc2cc(C)c(C(=O)O)c(O)c2)c(O)c1,inactive
4,OCc1cn(-c2ccccc2)nn1,inactive
5,Cn1nc(C2CC2)cc1N,inactive
6,C[C@@H]1CN([C@@H](C)CO)C(=O)c2cc(NC(=O)c3ccccc3)ccc2O[C@@H](C)CCCCO[C@@H]1CN(C)C(=O)NC1CCCCC1,inactive
7,Cc1noc(C)c1S(=O)(=O)N(C)C[C@@H]1Oc2ccc(NC(=O)CCC(F)(F)F)cc2CC(=O)N([C@H](C)CO)C[C@H]1C,inactive
8,COc1ccc(NC(=O)Nc2ccc3c(c2)C(=O)N([C@@H](C)CO)C[C@@H](C)[C@@H](CN(C)Cc2ccc(C(F)(F)F)cc2)OCCCC[C@@H](C)O3)cc1,inactive
9,COc1ccc(S(=O)(=O)N(C)C[C@@H]2Oc3ccc(NC(=O)NC(C)C)cc3CC(=O)N([C@H](C)CO)C[C@@H]2C)cc1,inactive
10,O=[N+]([O-])c1ccc(NCCNCCO)cc1,inactive
11,C[C@@H]1CN([C@H](C)CO)C(=O)Cc2cc(NC(=O)Nc3ccc4c(c3)OCO4)ccc2O[C@@H]1CN(C)Cc1ccc(C(=O)Nc2ccccc2N)cc1,inactive
12,COc1ccc(NC(=O)Nc2ccc3c(c2)C(=O)N([C@H](C)CO)C[C@@H](C)[C@H](CN(C)S(=O)(=O)c2ccc(Cl)cc2)OCCCC[C@H](C)O3)cc1,inactive
13,C[C@@H]1CN([C@@H](C)CO)C(=O)Cc2cc(NC(=O)Nc3ccc(C(F)(F)F)cc3)ccc2O[C@@H]1CN(C)C(=O)NC1CCCCC1,active
14,CC[C@@H](C)SSc1ncc[nH]1,active
15,CCCCCCCCCC(=O)N[C@@H](Cc1c[nH]c2ccccc12)C(=O)N[C@H](CC(N)=O)C(=O)N[C@@H](CC(=O)O)C(=O)N[C@@H]1C(=O)NCC(=O)N[C@@H](CCCN)C(=O)N[C@@H](CC(=O)O)C(=O)N[C@H](C)C(=O)N[C@@H](CC(=O)O)C(=O)NCC(=O)N[C@H](CO)C(=O)N[C@@H]([C@H](C)CC(=O)O)C(=O)N[C@@H](CC(=O)c2ccccc2N)C(=O)O[C@@H]1C,inactive
16,O=C(N[C@@H](c1ccccc1)c1ccc2ccccc2n1)C1CCN(Cc2cccc(C(F)(F)F)c2)CC1,inactive
17,C[C@@H]1CN([C@@H](C)CO)C(=O)Cc2cc(NC(=O)Nc3ccc(C(F)(F)F)cc3)ccc2O[C@@H]1CN(C)S(C)(=O)=O,inactive
18,C[C@@H]1CCCCO[C@H](CN(C)C(=O)Cc2ccccc2)[C@@H](C)CN([C@@H](C)CO)C(=O)c2cc(NS(=O)(=O)c3ccc(F)cc3)ccc2O1,inactive
19,COc1ccc(CN(C)C[C@H]2Oc3ccc(NC(=O)Nc4cccc5ccccc45)cc3CC(=O)N([C@@H](C)CO)C[C@H]2C)cc1,inactive
20,COc1ccc2c3c(n(c2c1)C)[C@@H](CO)N(Cc1cc(cc(c1)OC)OC)C[C@]13CCN(CC1)C(=O)CN1CCOCC1,inactive
21,C[C@@H]1CN([C@@H](C)CO)C(=O)Cc2cc(NC(=O)Nc3ccc(F)cc3)ccc2O[C@H]1CN(C)Cc1ccc(Oc2ccccc2)cc1,inactive
22,C[C@@H]1CN([C@@H](C)CO)C(=O)c2cc(NC(=O)Nc3ccc(C(F)(F)F)cc3)ccc2O[C@H]1CN(C)Cc1ccc2c(c1)OCO2,active
23,COc1ccc(CN(C)C[C@H]2Oc3ccc(NC(=O)Nc4ccc(C(F)(F)F)cc4)cc3CC(=O)N([C@H](C)CO)C[C@H]2C)cc1,active

row,Compound,cytotoxicity call
1,C[C@@H]1CN([C@@H](C)CO)C(=O)c2cc(NS(=O)(=O)c3ccccc3)ccc2O[C@@H]1CN(C)Cc1ccc(Oc2ccccc2)cc1,inactive
2,C[C@H]1CN([C@@H](C)CO)C(=O)Cc2cc(NC(=O)c3ccncc3)ccc2O[C@H]1CN(C)Cc1ccc(-c2ccccc2)cc1,inactive
3,COc1cccc(S(=O)(=O)N(C)C[C@@H]2OCc3cn(nn3)CCCC(=O)N([C@H](C)CO)C[C@@H]2C)c1,inactive
4,CCC1(O)C(=O)OCc2c1cc1n(c2=O)Cc2cc3c(CN(C)C)c(O)ccc3nc2-1.Cl (configuration not stated),inactive
5,C[C@H]1CN([C@@H](C)CO)S(=O)(=O)c2ccc(-c3ccc(C(=O)N(C)C)cc3)cc2O[C@@H]1CN(C)C(=O)C1CC1,inactive
6,NS(=O)(=O)c1ccc(N2CCCC2=O)cc1,inactive
7,Cc1cccc[n+]1C,inactive
8,C[C@H]1CN([C@@H](C)CO)C(=O)c2cc(NC(=O)Nc3ccc(F)cc3)ccc2O[C@H]1CN(C)Cc1ccc(Cl)c(Cl)c1,inactive
9,COc1c(C)cnc2c1c(=O)n(CC(N)=O)c(=O)n2C,inactive
10,C[C@@H]1CN([C@H](C)CO)C(=O)Cc2cc(NC(=O)Nc3ccc(F)cc3)ccc2O[C@@H]1CN(C)Cc1ccc(Cl)c(Cl)c1,active
11,O=C1N[C@@H](c2ccccc2)COCc2cn(nn2)CC[C@H](Cc2ccc(C(F)(F)F)cc2)C(=O)N[C@@H](c2ccccc2)COCc2cn(nn2)CC[C@@H]1Cc1ccc(C(F)(F)F)cc1,inactive
12,C[C@H]1CN([C@@H](C)CO)S(=O)(=O)c2ccc(C#Cc3ccc(F)cc3)cc2O[C@H]1CN(C)CC1CC1,inactive
13,CC(C)(C)[S@](=O)N1Cc2cc(C(=O)NCc3ccncc3)nc(-c3cccc(-c4cccc(C#N)c4)c3)c2[C@@H]1CCO,inactive
14,C=CCN1C(=O)[C@]2(O[C@H](CCn3cc([C@H](O)c4ccccc4)nn3)[C@@H]([Si](C)(C)c3ccc(OC)cc3)[C@@H]2C)c2cc(N3C(=O)c4cccc5cccc3c45)ccc21,inactive
15,C[C@@H]1CN([C@@H](C)CO)C(=O)Cc2cc(NS(=O)(=O)c3cn(C)cn3)ccc2O[C@H]1CN(C)CC1CCCCC1,inactive
16,C[C@@H]1CN([C@H](C)CO)C(=O)Cc2cc(NC(=O)Nc3ccccc3)ccc2O[C@H]1CN(C)S(=O)(=O)c1cn(C)cn1,inactive
17,CCOCCCNc1nc2c([nH]1)c(=O)n(C)c(=O)n2C,inactive
18,C[C@H](CO)N1C[C@H](C)[C@H](CN(C)Cc2ccc(C(F)(F)F)cc2)OCCCC[C@H](C)Oc2ccc(NC(=O)Nc3ccc(C(F)(F)F)cc3)cc2C1=O,inactive
19,C[C@@H]1CCCCO[C@@H](CN(C)Cc2ccc3c(c2)OCO3)[C@@H](C)CN([C@H](C)CO)C(=O)c2cc(NC(=O)Nc3ccc(C(F)(F)F)cc3)ccc2O1,inactive
20,C[C@@H]1CCCCO[C@H](CN(C)CC2CCCCC2)[C@@H](C)CN([C@H](C)CO)C(=O)c2cc(NC(=O)Nc3ccc(C(F)(F)F)cc3)ccc2O1,active
21,C[C@@H]1CN([C@@H](C)CO)C(=O)c2ccccc2-c2ccccc2CO[C@@H]1CN(C)Cc1ccccc1C(F)(F)F,inactive
22,Cc1sc2[nH]cnc(=S)c2c1C,inactive
23,C[C@H]1CN([C@@H](C)CO)C(=O)Cc2cc(NC(=O)Nc3ccc(C(F)(F)F)cc3)ccc2O[C@H]1CN(C)Cc1ccc(Cl)c(Cl)c1,active

row,Compound,cytotoxicity call
1,CN1CCN(C(=O)C[C@H]2CC[C@@H]3[C@H](COC[C@H](O)CN3C(=O)Nc3ccc4c(c3)OCO4)O2)CC1,inactive
2,Cc1ccccc1S(=O)(=O)N1C[C@H](O)COC[C@@H]2O[C@@H](CC(=O)NCc3ccccc3Cl)CC[C@H]21,inactive
3,O=C(NO)c1cccc(C(=O)N/N=C/c2cc(I)cc(I)c2O)c1,inactive
4,c1ccc(C2C3=C(CCCC3)SC3=C2CCCC3)cc1,inactive
5,C[C@@H]1CN([C@@H](C)CO)C(=O)c2cc(NC(=O)Nc3ccccc3)ccc2O[C@@H]1CN(C)C(=O)Nc1cccc2ccccc12,active
6,Cc1ccc(S(=O)(=O)Nc2ccc3c(c2)C(=O)N([C@@H](C)CO)C[C@H](C)[C@@H](CN(C)Cc2ccc(-c4ccccc4)cc2)O3)cc1,inactive
7,COc1cccc(NC(=O)C[C@H]2CC[C@H]3[C@H](COc4ccc(NC(=O)C5CCOCC5)cc4C(=O)N3C)O2)c1,inactive
8,C[C@H](CO)N1C[C@H](C)[C@@H](CN(C)Cc2ccc(-c3ccccc3)cc2)Oc2ccc(NC(=O)Nc3ccc(C(F)(F)F)cc3)cc2CC1=O,active
9,C[C@@H]1CN([C@H](C)CO)C(=O)c2cccc(NC(=O)CCCCCC(=O)Nc3ccccc3N)c2O[C@H]1CN(C)CC1CCCCC1,inactive
10,CCS(=O)(=O)Nc1ccc2c(c1)C(=O)N(C)[C@H]1CC[C@H](CC(=O)N3CCN(C)CC3)O[C@@H]1CO2,inactive
11,C[C@@H]1CN([C@H](C)CO)C(=O)c2cc(NC(=O)Nc3cccc4ccccc34)ccc2O[C@@H]1CN(C)Cc1ccc2c(c1)OCO2,inactive
12,COc1ccccc1CNC(=O)C[C@@H]1C[C@H]2c3cc(NC(=O)c4ccc5c(c4)OCO5)ccc3O[C@H]2[C@H](CO)O1,active
13,CCC[C@@H]1C[C@@H](C(=O)N[C@H]([C@H]2O[C@H](SC)[C@H](O)[C@@H](O)[C@H]2O)[C@@H](C)Cl)N(C)C1,inactive
14,C[C@@H]1CCCCO[C@@H](CN(C)C(=O)Nc2ccccc2)[C@@H](C)CN([C@@H](C)CO)C(=O)c2cc(NC(=O)Nc3cccc4ccccc34)ccc2O1,inactive
15,COc1ccc(S(=O)(=O)Nc2cccc3c2O[C@H](CN(C)Cc2ccncc2)[C@@H](C)CN([C@H](C)CO)C3=O)cc1,inactive
16,C[C@H](CO)N1C[C@H](C)[C@H](CN(C)S(=O)(=O)c2cn(C)cn2)Oc2c(NC(=O)c3cnccn3)cccc2C1=O,inactive
17,C[C@@H]1CN([C@@H](C)CO)C(=O)c2cc(NC(=O)C3CCCCC3)ccc2O[C@@H](C)CCCCO[C@H]1CN(C)C(=O)Nc1ccccc1,inactive
18,O=C(N[C@@H]1CC[C@@H](CC(=O)N2CCOCC2)O[C@H]1CO)c1ccccn1,inactive
19,C[C@H]1CCCCO[C@@H](CN(C)Cc2ccc(C(F)(F)F)cc2)[C@@H](C)CN([C@@H](C)CO)C(=O)c2cc(NC(=O)Nc3ccc4c(c3)OCO4)ccc2O1,inactive
20,C[C@@H]1CN([C@@H](C)CO)C(=O)c2cc(NS(=O)(=O)c3ccc(F)cc3)ccc2O[C@@H](C)CCCCO[C@@H]1CN(C)Cc1ccc(C(=O)O)cc1,inactive
21,COc1ccc(NC(=O)Nc2ccc3c(c2)C(=O)N([C@@H](C)CO)C[C@H](C)[C@H](CN(C)C(=O)NC2CCCCC2)OCCCC[C@H](C)O3)cc1,inactive
